Measurements reported in PubChem BioAssay.
Active and inactive are the calls of the source. Unless noted, the rule behind the calls is not given here.

Legend:
[1] = test system: Wnt5a (protein binding on small-molecule microarray); experiment: Wnt5a binders on small-molecule microarray, primary screen, biophysical, 635/667 nm fluorescence (AID 1142); conditions: 635 nm fluorescence, higher = more signal;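 note: fluorescence read at 667 nm with signal to noise per printed feature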
[2] = cell viability in Huh7 cells, primary screen, cytotoxicity control for HCV replication inhibitor project, CellTiter-Glo luminescence, basal, 48 h (AID 1143); conditions: Huh7 HCV replicon, higher = more signal, called active from +8 up or from −8 down;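 note: Huh7 hepatoma cells carrying a hepatitis C replication reporter with no stimulus; test concentration not given here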
[3] = P. aeruginosa biofilm formation inhibitors, primary screen, PAO1 strain, BacTiter-Glo luminescence, LB-PBS (AID 1144); conditions: 12 h, higher = more signal
[4] = CREB reporter modulators without forskolin, primary screen, cell-based, PC12, CRE-LacZ reporter, unstimulated (AID 1145); conditions: no forskolin, luminescence, 4.5 h, higher = more signal, called active from +8 up or from −8 down
[5] = CREB reporter modulators under forskolin, primary screen, cell-based, PC12, CRE-LacZ reporter, forskolin-stimulated (AID 1146); conditions: luminescence, 4.5 h, higher = more signal, called active from +8 up or from −8 down;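 note: PC12 cells with 6xCRE LacZ reporter stimulated by forskolin 10 µM; beta-galactosidase reporter signal reflecting CREB driven transcription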
[6] = molecular target: Streptavidin (Streptomyces avidinii) (UniProt P22629); experiment: streptavidin binders on small-molecule microarray, primary screen, artefact control for SMM compound annotation, biophysical, 635/667 nm fluorescence (AID 1147); conditions: streptavidin binding, higher = more signal;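 note: signal reflects streptavidin binding to arrayed compounds as a control protein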
[7] = small-molecule binders of probe aInhba, primary screen, biochemical, small-molecule microarray, 635/667 nm fluorescence (AID 1148); conditions: higher = more signal;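 note: score merges 667nm spot fluorescence with signal-to-noise for antibody binding to printed compounds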
[8] = molecular target: Torsin-1A (Homo sapiens) (UniProt O14656); experiment: torsin A binders from cell lysate, primary screen, small-molecule microarray, wild-type, 635/667 nm (AID 1149); conditions: COS7 hTOR1A-WT lysate, 635 nm fluorescence, higher = more signal
[9] = molecular target: Torsin-1A (Homo sapiens) (UniProt O14656); experiment: small-molecule binders of mutant TOR1A in lysate, primary screen, cell lysate, small-molecule microarray, COS7 lysate, 635/667 nm fluorescence (AID 1150); conditions: COS7 hTOR1A mutant lysate, 635 nm fluorescence, higher = more signal;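 note: score pools 667 nm emission and signal to noise measuring lysate protein binding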
[10] = test system: Sonic hedgehog protein (Shh); experiment: small-molecule binders of Shh protein, primary screen, biochemical, small-molecule microarray, 635/667 nm fluorescence (AID 1151); conditions: small-molecule microarray binding, 635 nm fluorescence; higher = more signal;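 note: Shh protein binding to compounds spotted on small-molecule microarray slides; score combines spot fluorescence intensity with signal-to-noise across triplicate slides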
[11] = E. coli DRC41 culture turbidity changes, primary screen, E. coli filamentation inducer project, strain DRC41, OD650, 48 h (AID 1152);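 note: E. coli MC1000 strain DRC41 lacking acrAB efflux pump and sulA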; conditions: E. coli DRC41 (acrAB sulA), higher = more signal, called active from +8 up or from −8 down
[12] = small-molecule binders of probe aLefty1, primary screen, biochemical, small-molecule microarray, 635/667 nm fluorescence (AID 1153); conditions: higher = more signal;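 note: score merges spot fluorescence with signal-to-noise ratio from the scanned slide images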
[13] = PSAC antagonists in infected red cells, primary screen, cell-based, P. falciparum Indochina, OD700, 1 h (AID 1154); conditions: P. falciparum Indochina infected RBC osmotic lysis, higher = more signal, called active from +8 up or from −8 down
[14] = PSAC antagonists in infected red cells, primary screen, cell-based, P. falciparum Indochina, OD700, 2 h (AID 1155);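 note: lysis reports solute entry through the parasite surface anion channel PSAC; channel blockers reduce lysis of infected cells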; conditions: P. falciparum Indochina infected erythrocytes, osmotic lysis OD700; higher = more signal, called active from +8 up or from −8 down
[15] = osmotic lysis modulators in infected erythrocytes, primary screen, PSAC antagonist project, cell-based, P. falciparum Indochina, OD700, 3 h (AID 1156); conditions: higher = more signal, called active from +8 up or from −8 down
[16] = PSAC antagonists in infected red cells, primary screen, cell-based, P. falciparum Indochina, OD700, 18 h (AID 1157); conditions: P. falciparum Indochina infected erythrocytes, osmotic lysis OD700, 18 h; higher = more signal, called active from +8 up or from −8 down
[17] = modulators of S6 phosphorylation in cells, primary screen, cell-based, A549, cytoblot, luminescence, serum-stimulated (AID 1158); conditions: A549 phospho-S6 cytoblot, 5 h, higher = more signal;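 note: serum-stimulated A549 lung adenocarcinoma cells; signal is phosphorylated S6 detected by cytoblot immunostaining with HRP secondary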
[18] = molecular target: NADPH oxidase 2 (Homo sapiens) (UniProt P04839); experiment: NOX2-dependent H2O2 signal modulators, primary screen, NOX inhibitor project, cell-based, HEK293-NOX2, PMA-stimulated, Amplex Red fluorescence (AID 1159); conditions: 45 min, higher = more signal, called active from +8 up or from −8 down; note: test concentration not given here
[19] = molecular target: NADPH oxidase 4 (Homo sapiens) (UniProt Q9NPH5); experiment: NOX4-dependent H2O2 signal modulators, primary screen, NOX inhibitor project, cell-based, HEK293-NOX4, tetracycline-induced, Amplex Red fluorescence (AID 1160); conditions: 45 min, higher = more signal, called active from +8 up or from −8 down
[20] = molecular target: NADPH oxidase 5 (Homo sapiens) (UniProt Q96PH1); experiment: NOX5-dependent H2O2 signal modulators, primary screen, NOX inhibitor project, cell-based, HEK293-NOX5, Amplex Red fluorescence (AID 1161); conditions: HEK293-NOX5, ionomycin, 45 min, higher = more signal
Sequence of NADPH oxidase 5 (Homo sapiens) (Q96PH1 whole entry, looked up): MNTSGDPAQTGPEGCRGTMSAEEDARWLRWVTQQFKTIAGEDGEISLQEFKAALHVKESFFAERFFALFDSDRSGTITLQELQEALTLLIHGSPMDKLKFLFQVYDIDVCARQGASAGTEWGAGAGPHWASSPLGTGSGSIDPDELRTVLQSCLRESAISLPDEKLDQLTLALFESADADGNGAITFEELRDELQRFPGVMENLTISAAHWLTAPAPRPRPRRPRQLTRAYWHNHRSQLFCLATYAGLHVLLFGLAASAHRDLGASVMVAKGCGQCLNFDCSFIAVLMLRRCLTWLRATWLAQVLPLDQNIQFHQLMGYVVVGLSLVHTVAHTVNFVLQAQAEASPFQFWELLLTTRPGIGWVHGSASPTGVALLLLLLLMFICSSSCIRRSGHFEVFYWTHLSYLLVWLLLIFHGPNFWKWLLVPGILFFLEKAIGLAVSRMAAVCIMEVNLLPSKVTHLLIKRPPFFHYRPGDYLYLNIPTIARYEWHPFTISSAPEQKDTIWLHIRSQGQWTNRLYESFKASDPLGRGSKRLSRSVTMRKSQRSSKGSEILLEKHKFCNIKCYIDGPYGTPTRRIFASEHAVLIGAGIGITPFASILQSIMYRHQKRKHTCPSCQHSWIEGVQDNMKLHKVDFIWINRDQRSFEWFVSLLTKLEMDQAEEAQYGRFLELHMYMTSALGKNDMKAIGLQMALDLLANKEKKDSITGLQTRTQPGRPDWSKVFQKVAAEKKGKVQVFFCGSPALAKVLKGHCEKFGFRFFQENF

Sequence of NADPH oxidase 4 (Homo sapiens) (Q9NPH5 whole entry, looked up): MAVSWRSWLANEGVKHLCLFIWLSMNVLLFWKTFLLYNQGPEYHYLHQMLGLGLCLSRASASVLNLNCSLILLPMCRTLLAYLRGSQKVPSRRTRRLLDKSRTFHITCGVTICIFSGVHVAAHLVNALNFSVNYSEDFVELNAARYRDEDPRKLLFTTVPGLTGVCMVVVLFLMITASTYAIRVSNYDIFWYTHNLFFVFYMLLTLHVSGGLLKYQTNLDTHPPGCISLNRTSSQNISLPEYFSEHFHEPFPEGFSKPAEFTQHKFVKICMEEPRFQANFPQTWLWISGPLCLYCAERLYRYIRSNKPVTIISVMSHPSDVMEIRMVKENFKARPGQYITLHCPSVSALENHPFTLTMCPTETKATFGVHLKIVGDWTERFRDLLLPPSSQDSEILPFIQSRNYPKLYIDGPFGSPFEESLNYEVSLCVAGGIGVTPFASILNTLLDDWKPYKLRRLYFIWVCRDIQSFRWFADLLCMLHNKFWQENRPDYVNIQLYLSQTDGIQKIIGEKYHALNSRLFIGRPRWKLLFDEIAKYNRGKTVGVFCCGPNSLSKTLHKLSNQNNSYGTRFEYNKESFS
Sequence of Streptavidin (Streptomyces avidinii) (P22629 whole entry, looked up): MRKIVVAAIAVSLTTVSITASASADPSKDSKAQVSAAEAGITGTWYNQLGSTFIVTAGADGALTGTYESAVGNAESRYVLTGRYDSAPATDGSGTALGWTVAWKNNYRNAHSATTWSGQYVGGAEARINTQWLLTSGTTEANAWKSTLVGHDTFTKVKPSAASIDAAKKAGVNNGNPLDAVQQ
Sequence of NADPH oxidase 2 (Homo sapiens) (P04839 whole entry, looked up): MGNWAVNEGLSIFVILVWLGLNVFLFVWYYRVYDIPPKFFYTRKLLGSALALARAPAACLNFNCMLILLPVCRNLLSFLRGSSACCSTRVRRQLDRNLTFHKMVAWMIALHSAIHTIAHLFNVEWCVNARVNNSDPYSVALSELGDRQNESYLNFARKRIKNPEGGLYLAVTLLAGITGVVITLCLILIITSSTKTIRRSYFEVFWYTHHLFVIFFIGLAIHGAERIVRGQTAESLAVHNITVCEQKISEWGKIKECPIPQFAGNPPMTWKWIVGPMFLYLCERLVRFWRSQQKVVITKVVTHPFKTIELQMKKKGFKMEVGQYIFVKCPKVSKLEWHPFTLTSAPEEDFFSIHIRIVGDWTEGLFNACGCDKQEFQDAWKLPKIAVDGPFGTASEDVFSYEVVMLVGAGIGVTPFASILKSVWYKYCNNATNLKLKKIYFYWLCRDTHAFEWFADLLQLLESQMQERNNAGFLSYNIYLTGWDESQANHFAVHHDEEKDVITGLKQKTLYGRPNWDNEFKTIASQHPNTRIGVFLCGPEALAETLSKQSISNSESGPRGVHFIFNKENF
Sequence of Torsin-1A (Homo sapiens) (O14656 whole entry, looked up): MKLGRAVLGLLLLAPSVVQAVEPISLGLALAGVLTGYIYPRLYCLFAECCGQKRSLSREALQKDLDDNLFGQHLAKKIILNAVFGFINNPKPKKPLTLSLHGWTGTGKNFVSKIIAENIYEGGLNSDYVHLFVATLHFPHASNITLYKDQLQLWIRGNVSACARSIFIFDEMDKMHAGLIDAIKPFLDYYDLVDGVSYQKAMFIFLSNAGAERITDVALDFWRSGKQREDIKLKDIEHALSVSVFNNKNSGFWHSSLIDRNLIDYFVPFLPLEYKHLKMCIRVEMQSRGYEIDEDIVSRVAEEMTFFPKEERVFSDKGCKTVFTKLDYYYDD

Structure (SMILES)	composite z-score [1]	z-score [2]	z-score [3]	z-score [4]	z-score [5]	composite z-score [6]	composite z-score [7]	composite z-score [8]	composite z-score [9]	composite z-score [10]	z-score [11]	composite z-score [12]	z-score [13]	z-score [14]	z-score [15]	z-score [16]	z-score [17]	z-score [18]	z-score [19]	z-score [20]
COC(=O)[C@@H]1CC[C@H](C)[C@@H](c2ccc(C)cc2)N1C(=O)c1ccc(C=NOCC[C@@H]2C=C[C@H](OC(C)=O)[C@@H](COC(C)=O)O2)cc1	0.133	-0.689 (inactive)	0.637 (inactive)	4.56 (inactive)	-0.0189 (inactive)	0.342	-0.0477	0.612	0.481	0.681	0.118 (inactive)	-0.111	3.09 (inactive)	0.897 (inactive)	0.533 (inactive)	0.858 (inactive)	-0.994	-1.19 (inactive)	0.605 (inactive)	-0.134
CC(C)=CCCC(C)=CCON=C1C[C@@H](O)[C@@H](O)[C@@H]2[C@@H]3C(=O)N(C(C)(C)C)C(=O)[C@@H]3CC[C@H]12	0.158	0.232 (inactive)	-0.625 (inactive)	0.7 (inactive)	0.871 (inactive)	0.0957	0.0442	0.366	0.987	0.435	0.367 (inactive)	-0.0603	-0.22 (inactive)	0.28 (inactive)	-0.921 (inactive)	-0.138 (inactive)	-0.443	0.799 (inactive)	0.427 (inactive)	0.0706
CO[C@@H]1COC(=O)CC=C[C@@H](C)[C@H](OC)COC(=O)[C@@H](C)COC(=O)CC=C[C@H]1C	-0.451	-0.128 (inactive)	0.416 (inactive)	0.518 (inactive)	-0.14 (inactive)	0.0524	-0.266	1.4	0.381	1.68	0.604 (inactive)	-0.145	-0.52 (inactive)	0.409 (inactive)	-0.28 (inactive)	0.377 (inactive)	-0.0303	-0.387 (inactive)	0.195 (inactive)	0.479
COC(=O)CC=C[C@@H](C)[C@@H](C=NO[C@@H](C)c1cn([C@H](CO)Cc2ccccc2)nn1)OC	-0.251	-0.323 (inactive)	-0.54 (inactive)	0.597 (inactive)	0.0826 (inactive)	0.303	-0.128	0.652	0.278	0.469	-0.64 (inactive)	-0.275	-0.762 (inactive)	-1.66 (inactive)	-0.726 (inactive)	-1.8 (inactive)	1.32	-0.374 (inactive)	0.173 (inactive)	0.874
CC(C)CON=C1C[C@@H](O)[C@@H](O)[C@@H]2[C@@H]3C(=O)N(c4ccc(F)cc4F)C(=O)[C@@H]3CC[C@H]12	0.0062	-0.86 (inactive)	-0.359 (inactive)	-1.29 (inactive)	-0.907 (inactive)	0.9	-0.243	0.224	-0.0086	1.25	-0.619 (inactive)	0.144	1.17 (inactive)	-0.996 (inactive)	0.12 (inactive)	-1.09 (inactive)	-0.0969	-1.13 (inactive)	0.632 (inactive)	0.178
CCN1C(=O)[C@H]2[C@H]3[C@H](O)[C@H](O)CC(=NNC(=O)OCc4ccc(OC)cc4)[C@@H]3CC[C@H]2C1=O	-0.0453	0.821 (inactive)	-0.409 (inactive)	-0.291 (inactive)	-0.523 (inactive)	-0.0023	-0.0521	-1.18	-0.703	-1.17	-0.382 (inactive)	0.238	1.09 (inactive)	0.195 (inactive)	-0.703 (inactive)	0.181 (inactive)	0.117	-0.13 (inactive)	0.659 (inactive)	-0.0409
CCOC(=O)[C@H](Cc1ccccc1)NC(=O)CCC1CC(OC(=O)NCCc2ccc(F)cc2)CC2(CCCC(COC(=O)NCCc3ccc(Cl)cc3)O2)O1 (stereo not given in full)	0.108	-0.0147 (inactive)	-0.288 (inactive)	-0.526 (inactive)	0.483 (inactive)	0.391	-0.0494	0.371	0.837	0.726	0.0991 (inactive)	-0.0244	1.13 (inactive)	-0.525 (inactive)	0.056 (inactive)	0.126 (inactive)	0.406	0.526 (inactive)	0.311 (inactive)	1.13
CO[C@@H]1COC(=O)CC=C[C@@H](C)[C@@H]2C=C[C@H](O)[C@@H](COC(=O)CC=C[C@H]1C)O2	-0.186	-0.256 (inactive)	0.177 (inactive)	0.877 (inactive)	-0.0355 (inactive)	-0.0274	-0.255	2.58	1.72	2.13	0.988 (inactive)	-0.0984	0.872 (inactive)	-0.28 (inactive)	0.178 (inactive)	-0.213 (inactive)	1.2	0.262 (inactive)	1.18 (inactive)	0.589
CCOC(=O)CCN1C(=O)[C@H]2[C@H]3[C@H](O)[C@H](O)CC(=NOCc4ccccc4)[C@H]3CC[C@H]2C1=O	0.14	0.223 (inactive)	1.14 (inactive)	-0.295 (inactive)	-0.21 (inactive)	0.758	0.0805	-0.296	-0.522	-0.212	1.02 (inactive)	0.914	3.06 (inactive)	0.939 (inactive)	-0.35 (inactive)	0.451 (inactive)	-0.578	-0.43 (inactive)	0.622 (inactive)	0.279
CCCCc1nc2c(c3c1C[C@H](C)OC3)CN(CCOc1ccccc1)CC2	0.0426	-1.65 (inactive)	-2.34 (inactive)	7.15 (inactive)	-1.03 (inactive)	0.501	-0.1	0.599	-0.0271	1.32	0.19 (inactive)	-0.0186	1.3 (inactive)	-0.611 (inactive)	0.128 (inactive)	-0.421 (inactive)	1.86	-0.201 (inactive)	0.25 (inactive)	0.747
COC(=O)[C@H]1[C@@H](O)[C@@]2(O)c3ccccc3O[C@@]2(c2ccccc2)[C@@H]1c1ccccc1	-0.113	-0.359 (inactive)	0.576 (inactive)	1.57 (inactive)	0.0923 (inactive)	-0.419	-0.0361	-0.225	0.258	0.143	-0.262 (inactive)	-0.193	0.249 (inactive)	0.454 (inactive)	0.296 (inactive)	0.148 (inactive)	0.0192	-0.481 (inactive)	0.526 (inactive)	0.152
O=c1n(-c2ccccc2)c(=O)n2n1CC[C@@H]1C(=NOCc3ccccc3)[C@H]3O[C@H]3[C@@H](O)[C@@H]12	0.18	0.492 (inactive)	0.251 (inactive)	-0.385 (inactive)	-0.314 (inactive)	-0.445	-0.0695	-0.614	-0.315	-0.0835	-0.422 (inactive)	-0.514	6.33 (inactive)	0.0311 (inactive)	0.349 (inactive)	0.425 (inactive)	-0.302	-3.43 (inactive)	-0.13 (inactive)	0.183
COC(=O)CC=C[C@@H](C)[C@@H](C=NO[C@@H](C)c1cc(-c2c(C)cc(C)cc2C)no1)NS(=O)(=O)c1ccc(C)cc1	-0.475	-2.83 (inactive)	0.054 (inactive)	4.2 (inactive)	0.0267 (inactive)	-0.195	-0.261	-1.05	-1.32	-1.63	-0.466 (inactive)	0.0437	1.34 (inactive)	-0.745 (inactive)	0.971 (inactive)	-1.89 (inactive)	1.13	-0.868 (inactive)	-0.115 (inactive)	-1.47
CO[C@H]1COC(=O)[C@@H](Cc2ccccc2)NC(=O)[C@@H](C)COC(=O)CCC[C@@H]1C	0.0124	-0.382 (inactive)	-0.0381 (inactive)	-1.21 (inactive)	-0.596 (inactive)	-0.343	-0.285	0.656	0.187	0.787	0.558 (inactive)	-0.309	-1.19 (inactive)	-1.66 (inactive)	-0.155 (inactive)	-2.21 (inactive)	0.781	-0.785 (inactive)	0.533 (inactive)	0.789
CCO[C@H](c1cc(OC)cc([N+](=O)[O-])c1OC)[C@H](C)C=CCC(=O)OC	-0.151	0.0843 (inactive)	-0.0286 (inactive)	-0.0684 (inactive)	-0.893 (inactive)	0.0571	-0.183	0.636	0.192	1.7	0.722 (inactive)	-0.202	0.905 (inactive)	-0.222 (inactive)	-0.361 (inactive)	0.148 (inactive)	-0.168	-0.295 (inactive)	0.276 (inactive)	0.893
CON=C[C@@H](NS(=O)(=O)c1ccc(C)cc1)[C@H](C)C=CCC(=O)OC	0.0181	0.319 (inactive)	-0.357 (inactive)	0.173 (inactive)	-0.196 (inactive)	0.188	-0.128	0.379	-0.199	0.779	-1.47 (inactive)	-0.0984	0.553 (inactive)	0.849 (inactive)	-0.459 (inactive)	0.539 (inactive)	0.22	-0.153 (inactive)	-0.345 (inactive)	-0.415
